# Data taken from PubChem BioAssay (NCATS).
# Inconclusive results are not listed. A number with no mark means an inactive call. Activity calls are given as the source filed them. Calls follow the shape of the dose curve; as a rule, active = well fitted cell-killing curve with a large enough effect; inconclusive = small, poorly fitted or top-dose-only effect; inactive = flat fitted curve, though single readings scatter.
# Assay: qHTS of pediatric cancer cell lines to identify multiple opportunities for drug repurposing: Primary screen for BT-37 cells (AID 1347094);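 as to activity change, negative = cytotoxic: plate controls were DMSO for no effect and bortezomib for full effect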
# Conditions: BT-37 viability, CellTiter-Glo luminescence, 48 h; series mostly up to 57.3 µM; activity change, negative = cytotoxic: at the top concentration
# How it was run: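 Viability was measured as metabolically active cells after 48 hours of treatment, read by CellTiter-Glo luminescence. Compounds were tested at multiple final concentrations, giving concentration-response curves.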
# Potency is read from the fitted curve at half-maximal effect.
SMILES,"activity change, negative = cytotoxic",Potency
Cc1ccc(/C=N/n2c(-c3ccccc3)csc2=S)cc1,-2.95%,–
Cc1ccc(-c2ccccc2C#N)cc1,-2.37%,–
Cc1c(N)cccc1C(F)(F)F,11.4%,–
O=C(c1ccco1)N1CCNCC1,-0.557%,–
Cc1cc(OCCOCC[N+](C)(C)Cc2ccccc2)ccc1C(C)(C)CC(C)(C)C,–,1 nM (active)
Nc1ncnc2c1ncn2Cc1c(F)cccc1Cl,23.3%,–
CCN(CC)CC(=O)OCC(=O)[C@@]1(O)CC[C@H]2[C@@H]3CCC4=CC(=O)CC[C@]4(C)[C@H]3[C@@H](O)C[C@@]21C,7.48%,–
CC(=O)N(CC(=O)N(C)C)c1ccccc1,-3.77%,–
C#Cc1ccc(-c2ccccc2F)cc1,5.89%,–
CCCCCN(CCCOC)C(=O)C(CCC(=O)O)NC(=O)c1ccc(Cl)c(Cl)c1 (stereo unspecified),7.52%,–
COc1ccc2c(c1)c(CC(=O)OC/C=C(\C)CC/C=C(\C)CCC=C(C)C)c(C)n2C(=O)c1ccc(Cl)cc1,-0.169%,–
CC(C)OP(=O)(CP(=O)(OC(C)C)OC(C)C)OC(C)C,16.7%,–
N#Cc1cc(NC(=O)C(=O)O)c(Cl)c(NC(=O)C(=O)O)c1,7.31%,–
CN1C(CSCC(F)(F)F)Nc2cc(Cl)c(S(N)(=O)=O)cc2S1(=O)=O (stereo unspecified),5.65%,–
CN1C(=O)c2ccccc2C1=O,8.98% [at 116 µM],–
CN1N=C(C(N)=O)CCC1=O,4.67%,–
